Screening data from PubChem BioAssay.
Only some compounds are listed: those with a hit (about 19% of all), similar ones and a draw of the others.
DT40 TDP1 CPT: growth inhibition of DT40 Tdp1-/-;hTDP1 cells with camptothecin (screen for TDP1 inhibitors); 420,000 compounds, 12% hits; chicken DT40 Tdp1-/-;hTDP1 cells + 20 nM CPT, ATP luminescence, 48 h; Potency, µM (top dose mostly 46.2 µM), actives largely listed as inhibitors; AID 686979; also: nearly all actives have a fitted effect of over 55% in size
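Cell growth measured by CellTiter-Glo luminescence after a minimum 48 h, 37 C compound exposure with 20 nM CPT in Tdp1-knockout DT40 cells stably expressing hTDP1, seeded 400/well; qHTS titration format.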
TGFb SMAD3 inh: TGF-b pathway inhibition; Potency, µM (doses to about 46.1 µM), usual class: inhibitors; HepG2 CAGA-GFP TGF-b/SMAD3 reporter, GFP fluorescence, 18 h; TGF-beta stimulated, 500 pg/mL final; 410,000 compounds, 1.2% hits; AID 588855; also: nearly all actives have a fitted effect of over 65% in size
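TGF-beta reporter screen: HEPG2 CAGA-GFP, 1% FBS, 500 pg/mL TGF-beta final, 18 h; per-cell GFP summed per well; curves fitted and categorized by class.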
TDP1 inh: blocks human tyrosyl-DNA phosphodiesterase 1; Q9NUW8; recombinant TDP1, AlphaScreen DNA substrate cleavage; Potency, µM (top dose mostly 130 µM), hits mostly inhibitors; 350,000 compounds, 0.28% hits; also: nearly all actives have a fitted effect of over 40% in size
Target sequence (Q9NUW8 whole entry, looked up): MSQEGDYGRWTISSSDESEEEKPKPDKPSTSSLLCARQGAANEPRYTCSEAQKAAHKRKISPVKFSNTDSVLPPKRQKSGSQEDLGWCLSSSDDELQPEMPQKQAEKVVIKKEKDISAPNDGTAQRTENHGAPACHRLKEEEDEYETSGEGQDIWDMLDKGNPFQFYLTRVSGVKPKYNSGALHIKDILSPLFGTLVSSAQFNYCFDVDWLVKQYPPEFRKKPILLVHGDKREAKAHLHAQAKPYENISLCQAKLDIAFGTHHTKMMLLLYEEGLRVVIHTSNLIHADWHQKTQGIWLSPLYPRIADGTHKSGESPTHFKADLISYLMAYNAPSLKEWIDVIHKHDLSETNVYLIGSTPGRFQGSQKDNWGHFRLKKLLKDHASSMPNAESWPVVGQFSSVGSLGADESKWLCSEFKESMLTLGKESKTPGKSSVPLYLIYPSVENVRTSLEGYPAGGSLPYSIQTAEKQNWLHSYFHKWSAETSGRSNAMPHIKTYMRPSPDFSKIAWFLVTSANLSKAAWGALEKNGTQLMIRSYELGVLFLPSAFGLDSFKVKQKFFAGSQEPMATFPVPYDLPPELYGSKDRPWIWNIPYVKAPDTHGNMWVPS
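Steps: enzyme plus compound, 15 min RT; add biotin/phosphotyrosine-FITC oligonucleotide (15 nM final), react 5 min; add donor/acceptor beads (10 ug/ml final), 10 min; read AlphaScreen. Tdp1 at 1 nM final.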
HepG2 viability: counter-screen for TGF-b inhibitors: cytotoxicity in HepG2 cells | 410,000 compounds, 0.76% hits | HepG2 CAGA-GFP viability, ATP luminescence, 18 h | Potency, µM (titrated, usually from 46.1 µM), usual class: cytotoxic | AID 588856
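HepG2 CAGA-GFP cells (1000/well, DMEM with 1% FBS) received compound, then TGF-beta at 500 pg/mL final, and were incubated 18 hours at 37 degrees C. Viability was read by CellTiter-Glo luminescence. Media-only wells were set as complete cell-killing and DMSO as no toxicity.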
IL1B secr inh: inflammasome signaling inhibition, IL-1 beta readout | THP-1 LPS/ATP IL-1B secretion, AlphaLISA, 16 h; active compounds read low | activity change, % at 57.5 µM | 360,000 compounds, 4.7% hits | AID 743279; in the data active = activity change below about -50%; inconclusive = mostly about -30% to -49%
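Secreted IL-1B measured by AlphaLISA bead assay after 16 h compound exposure of THP-1 cells; compounds (final up to 57.5 uM) added 1 h before LPS (250 ng/mL) and ATP (1.25 mM) stimulation; lower signal means less secretion.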
DT40 TDP1 no CPT: qHTS for Inhibitors of human tyrosyl-DNA phosphodiesterase 1 (TDP1): qHTS in cells in absence of CPT. DT40 Tdp1-/- hTDP1 cells, no CPT, ATP luminescence, 48 h. Potency, µM (titrated, usually from 46.2 µM), most hits filed as inhibitors. 420,000 compounds, 15% hits. AID 686978, 2013; also: nearly all actives have a fitted effect of over 55% in size
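DT40 Tdp1-/-;hTDP1 cells, no CPT (DMSO vehicle only), 400 cells/well; compounds pin-transferred; ≥48 hr, 37 °C; CellTiter-Glo 30 min RT dark, luminescence read.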
Hits are given with their value; – = inactive; ? = inconclusive; · = no result given. Unless noted, calls follow the shape of the dose curve; as a rule, active = well fitted curve in the direction sought with a large enough effect; inconclusive = small, poorly fitted or top-dose-only effect, or another doubt; inactive = no such curve, though single readings can be large; an effect the other way counts as inactive or inconclusive.

SMILES	DT40 TDP1 CPT	TGFb SMAD3 inh	TDP1 inh	HepG2 viability	IL1B secr inh	DT40 TDP1 no CPT
O=C1CCCC/C1=C/Nc1ccc(C(=O)O)cc1	–	–	–	–	–	–
CC1CC(C)CN(CC(=O)N2CCCc3c2c(=O)oc2ccc(OCc4ccccc4)cc32)C1 (centres undefined)	21µM	–	–	–	–	12µM
Cc1ccc(NC(=O)c2ccc3c(=O)n4nc(Nc5ccccc5C)sc4nc3c2)cc1C	2.9µM	?	–	2.8µM	·	5.8µM
COc1ccc(NC(=O)c2cccn2-c2nnc(N3CCCCC3)s2)c(OC)c1	?	–	–	–	·	?
CC1CCN(C(=O)c2[nH]cnc2C(=O)NC2CCN(C(=O)OC(C)(C)C)CC2)CC1	?	–	–	–	–	–
CC(C)c1cccc(C(C)C)c1NC(=S)Nc1cccc(Cl)c1	?	?	–	–	·	20.6µM
COc1ccc(OCc2cc(C(=O)NCCc3ccccc3)no2)c(Cl)c1	7.3µM	–	–	–	–	10µM
NS(=O)(=O)c1ccc(CCNC(=O)C(=O)NCC2OCCN2S(=O)(=O)c2ccc(F)cc2)cc1 (centres undefined)	–	–	–	–	–	–
COc1ccc(/C=C/c2cc(-c3ccc(C)cc3)o[n+]2C)cc1	0.26µM	10µM	–	–	-120	0.26µM
CCNc1ccccc1CP(=O)(c1ccccc1)c1ccccc1O (centres undefined)	?	–	·	–	–	2.6µM
CCOc1ccccc1CNC(=O)c1oc2c(c1C)-c1nn(Cc3cccc(Cl)c3)cc1CC2	?	–	–	–	·	21µM
Cc1ccc(OCc2cc(=O)n3cc(C)sc3n2)c(NC(=O)c2ccco2)c1	–	–	–	–	·	?
CC1(c2ccc3c(c2)OCCCO3)NC(=O)N(CC(=O)Nc2cccc(C#N)c2)C1=O (centres undefined)	–	–	–	–	–	?
CC1(C)Cc2c(c(-c3ccco3)nc3sc4c(NCCN5CCOCC5)ncnc4c23)CO1	8.2µM	–	–	–	-181	21µM
Cc1ccccc1C(=O)Nc1nnc(S(=O)(=O)N2CCCCC2)s1	?	–	·	–	–	–
CC(=O)c1cccc(Nc2ccc(-c3ccccc3F)nn2)c1	–	–	–	–	–	–
Cc1cccc(Cn2c(=O)n(CC3CCC(C(=O)NC(C)C)CC3)c(=O)c3sccc32)c1 (centres undefined)	–	?	–	–	·	–
COc1ccc(-n2cc(C#N)c(=O)n(Cc3ccc(F)cc3)c2=O)cc1	20.6µM	–	–	–	–	14.6µM
Cn1c(SCC(=O)NCc2ccc(F)cc2)ncc(C(=O)Nc2ccccc2)c1=O	?	–	–	–	–	?
OC(c1cccc(F)c1)c1ncc(-c2ccc3ccccc3c2)[nH]1 (centres undefined)	?	–	·	–	–	?
Cc1cccc(-c2noc(CN(C(=O)c3ccc(C)c(C)c3)C(C)C)n2)c1	5.2µM	?	–	–	·	3.7µM
Cc1nc(Nc2ccccc2O)c2oc3ccccc3c2n1	–	–	·	–	–	–
O=C(Nc1nc(OCCN2CCCC2=O)cnc1/C=C\c1ccccc1)c1cc2ccccc2s1	29µM	–	·	–	–	?
C=CC[C@H](CC(=O)NCCO)C(=O)N[C@H](COC(=O)[C@@H](CC=C)Cc1ccc(F)cc1)Cc1ccccc1	?	–	–	–	–	?
O=S(=O)(c1ccccc1)c1nc(-c2cccs2)oc1N1CCCCC1	29.1µM	–	–	–	·	?
SMILES	DT40 TDP1 CPT	TGFb SMAD3 inh	TDP1 inh	HepG2 viability	IL1B secr inh	DT40 TDP1 no CPT
CCOC(=O)c1c(NC(=O)CSc2nc3ccccc3c(=O)n2-c2ccc(F)cc2)sc(C(C)=O)c1C	–	–	–	–	–	–
Cc1ccc(-n2nc(C(=O)c3ccccc3)n3c(=O)c(Cc4ccccc4)nnc23)cc1	?	?	·	–	–	12µM
O=C(C[N+]1(CC#Cc2ccccc2)CCCCC1)c1ccccc1	16µM	–	–	–	–	21µM
CCOC(=O)c1c(C)[nH]c(C)c1S(=O)(=O)N(C)CC(=O)N(C)Cc1ccccc1	–	–	–	–	–	–
C[C@H]1COC(=O)[C@@H](CC(=O)OC(C)(C)C)C/C=C\C[C@@H](CC(=O)N[C@H](CO)Cc2ccccc2)C(=O)N1	?	–	–	–	–	?
Cc1ccn(CCNC(=O)C2CCC(=O)N(CCc3ccc(Cl)cc3)C2)n1 (centres undefined)	–	–	–	–	–	–
CC(C)Cn1c(=O)c2ccccc2n2c(CCC(=O)NCc3ccccc3Cl)nnc12	–	?	–	–	·	–
O=C(NCc1ccc(Cl)cc1)C(=O)NCC1OCCCN1S(=O)(=O)c1cccs1 (centres undefined)	?	–	–	–	–	?
CC(C)(C)c1ccc(-n2ncc3c2CCCC3NC(=O)c2cnccn2)cc1 (centres undefined)	?	–	–	–	-82	9.2µM
COc1ccc(CNC(=O)CCc2c(C)nn(-c3ccc(N4CCCC4)nn3)c2C)c(OC)c1	–	–	–	–	·	–
Cc1cccc(C)c1NC(=O)CC12CCCN1CCC2	?	·	·	·	·	–
Cc1ccc(-c2nnc(N3CCCCCC3)c3ccccc23)cc1	?	–	–	–	·	16µM
S=C(NCc1ccncc1)Nc1cccc(Cl)c1	–	–	–	–	–	–
CCCCCCCn1c(=N)n(CC(O)c2ccco2)c2ccccc21 (centres undefined)	3.7µM	?	–	22µM	–	4.6µM
CC(=O)NC(c1ccc(F)c(F)c1)c1nc(-c2cccc(C(C)C)c2)cs1 (centres undefined)	16.4µM	–	·	–	?	23.1µM
COc1ccc(C2/C=C\CN(S(=O)(=O)c3ccc(C)cc3)CC(=O)N2Cc2cccc(F)c2)cc1 (centres undefined)	14.6µM	–	–	–	–	?
COc1cc2oc(=O)c(CC(=O)N3CCCCC3)c(C)c2cc1Cl	–	–	–	–	·	–
O=C(Nc1ccc2oc(-c3ccc4ccccc4c3)nc2c1)c1ccc2c(c1)OCCO2	5.8µM	–	–	–	–	8.2µM
COc1cc(/C=C/c2ccc3cccc(O)c3n2)cc(Cl)c1OC	4.11µM	?	·	–	-93.3	4.11µM
CC(=O)NNc1nc(-c2ccc(NC(C)=O)cc2)cs1	–	–	–	–	–	–
COc1ccccc1C1Nc2cccc3cccc(c23)N1	15µM	–	–	–	–	21µM
CC(C)C[C@@H](CC(=O)N[C@H](CC(=O)N[C@@H]1CCCC[C@H]1C(=O)N[C@H](CC(=O)N[C@@H](CCC(=O)O)CC(=O)O)Cc1c[nH]c2ccccc12)C(C)C)NC(=O)[C@@H]1CNCC[C@H]1N	·	·	–	·	·	·
COc1ccc(CNC(=O)/C(C#N)=C2\N=C(NC(=O)c3cccs3)c3ccccc32)cc1	26µM	–	–	–	–	?
